Screens as filed in PubChem.
A selection: hits, their analogues and other compounds. The true share with any hit is near 3.4%.
PLCg1 inh – PLC-gamma1 (human) inhibition, primary screen | 370,000 tested, 0.84% active | inhibition, % at 12.2 µM | purified PLC-gamma1, fluorogenic substrate, fluorescence
KLK7 zymogen act – proKLK7 (human) activation, primary screen | P49862 | purified proKLK7, EDANS-DABCYL substrate fluorescence; 100% is mature enzyme control, 0% vehicle | activation, % at 7 µM | 370,000 tested, 0.9% active | AID 652039;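 active = activation above the mean of all tested compounds plus 3 SD, computed per campaign excluding outliers beyond control limits, cut at about 13% in these data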
Target sequence (P49862 whole entry, looked up): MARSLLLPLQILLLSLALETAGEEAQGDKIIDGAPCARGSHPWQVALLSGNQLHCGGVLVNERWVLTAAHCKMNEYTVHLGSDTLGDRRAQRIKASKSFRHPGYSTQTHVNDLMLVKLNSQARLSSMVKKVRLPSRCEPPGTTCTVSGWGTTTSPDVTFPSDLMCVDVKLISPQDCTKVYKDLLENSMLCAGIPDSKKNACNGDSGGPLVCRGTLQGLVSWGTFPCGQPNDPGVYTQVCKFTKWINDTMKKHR
sPLA2-III inh – Blocks human group III sPLA2 activity | 370,000 tested, 0.56% active | QFRET BODIPY PC-A2 liposome hydrolysis, fluorescence | inhibition, % at 12.2 µM;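 active = inhibition above mean plus 3 SD of compounds lying within the high and low control bounds, cut at about 19% in these data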
ADAM10 inh – ADAM10 inhibition, QFRET primary screen; recombinant ADAM10, EDANS/DABCYL FRET peptide cleavage, 3 h; 370,000 tested, 0.62% active; inhibition, % at 7 µM;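 active = inhibition above a per-campaign cutoff equal to the mean of compounds falling between control-based bounds plus 3 SD, cut at about 20% in these data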
ADAM17 inh – inhibitors of human ADAM17; P78536; recombinant ADAM17, EDANS/DABCYL FRET peptide cleavage; inhibition, % at 6.95 µM; 370,000 tested, 0.83% active; AID 720648;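 active = inhibition above the mean of compounds lying between control limits plus 3 SD, set per campaign, cut at about 8.5% in these data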
PLC-beta3 inh – PLC-beta3 (human) inhibition, primary screen | Q01970 | Purified PLC-beta3, fluorogenic substrate, fluorescence | inhibition, % at 12.2 µM | 370,000 tested, 0.18% active | AID 720704; in the data active = inhibition above about 11%
PLCgamma1 ctr – counter-screen for PLC-beta3 inhibitors: inhibitors of human PLC-gamma1 | shares compounds with PLCg1 inh | purified PLC-gamma1, fluorogenic substrate, fluorescence | inhibition, % at 12.3 µM | 3,300 tested, 3.1% active | AID 743258
PLCbeta3 conf – confirmation of human PLC-beta3 inhibitors. purified PLC-beta3, fluorogenic substrate fluorescence. shares compounds with PLCg1 inh. inhibition, % at 12.3 µM. 3,300 tested, 1% active; in the data active = inhibition above about 11%
Of the large screens only hits and unclear results are named; the others gave an inactive call (follow-up assays come after a bar, where shown). Rule as the data show it, unless noted: active = inhibition above about 9.5%; inactive = the rest.

Cc1ccc(C(=O)Nc2nc(-c3ccccn3)cs2)o1	none
O=C(O)c1ccccc1-c1ccc(C=c2sc3nc4cc(Br)cnc4n3c2=O)o1	none
O=C(O)c1cccc(NC(=O)c2ccccc2)c1	PLCg1 inh 11 | PLCgamma1 ctr inactive | PLCbeta3 conf inactive
Cc1ccc(OC(C)C(=O)N(Cc2cccs2)C2CCS(=O)(=O)C2)cc1C (centres undefined)	PLCg1 inh 9.8 | PLCgamma1 ctr inactive | PLCbeta3 conf inactive
COc1ccc(C2C(C(=O)N3CCN(c4ccccc4Cl)CC3)CC(=O)N2c2ccc(OC)cc2)cc1 (centres undefined)	none
COc1ccc(/C=C(/CC(=O)Nc2ccccc2)c2nc3ccccc3s2)cc1	none
CCOC(=O)Nc1ccc([N+](=O)[O-])cc1OC	none
O=C(Cc1cccs1)N1CCC(c2nc3c(nnn3Cc3ccccc3Cl)c(=O)[nH]2)CC1	PLCg1 inh 18, PLC-beta3 inh 17 | PLCgamma1 ctr 11 | PLCbeta3 conf 16
CCN1CCN(Cc2c(O)ccc3c2O/C(=C\C=C\c2ccccc2OC)C3=O)CC1	none
CCOC(=O)C1CCN(C(=O)c2c(-c3c(F)cccc3Cl)noc2C)CC1	PLCg1 inh 10 | PLCgamma1 ctr inactive | PLCbeta3 conf inactive
CC1(C(=O)O)CCCN(C(=O)c2ccc3c(c2)C(C)(C)CCC3(C)C)C1 (centres undefined)	none
CC(C)N1CCN(c2ccc(OCC3COC(Cn4cncn4)(c4ccc(Cl)cc4Cl)O3)cc2)CC1 (centres undefined)	PLCg1 inh 9.8 | PLCgamma1 ctr inactive | PLCbeta3 conf inactive
CN(c1nc2ccccc2[nH]c1=O)C1CCCCC1	none
CC1CCC(C(C)C)C(OCC(O)CN2CCCC(C)C2)C1 (centres undefined)	none
CC1CN(C(=S)SCCN2Cc3ccccc3C2=O)CC(C)O1 (centres undefined)	none
COc1ccc2c(=O)c(-c3ccccc3C)c(C)oc2c1	none
CC(C)CCNC(=O)C(c1ccncc1)N(C(=O)Cn1nnc(-c2ccc(F)cc2)n1)c1ccccc1F (centres undefined)	PLCg1 inh 10 | PLCgamma1 ctr inactive | PLCbeta3 conf inactive
COC(=O)c1c(C)[nH]c(C(C)=O)c1C	PLCg1 inh 11 | PLCgamma1 ctr inactive | PLCbeta3 conf inactive
CC(C)(C)OC(=O)NCCCC[C@H](NC(=O)c1nc[nH]c1C(=O)N[C@@H](CCCCNC(=O)OC(C)(C)C)C(=O)OC(C)(C)C)C(=O)OC(C)(C)C	none
CC(=O)c1[nH]c(C)c(C(C)=O)c1C	none
O=C1C(=O)N(C2CCS(=O)(=O)C2)C(c2cccc(O)c2)/C1=C(/O)c1ccc(Cl)cc1 (centres undefined)	none
O=C(O)c1ccc(N2CCCCCC2)c(N2C(=O)c3ccccc3C2=O)c1	PLCg1 inh 14 | PLCgamma1 ctr inactive | PLCbeta3 conf inactive
O=C(Cc1ccc(NC(=O)C2CCN(C(=O)C3CCCCC3)CC2)cc1)Nc1ccc(C(=O)N2CCOCC2)cc1	PLCg1 inh 13 | PLCgamma1 ctr inactive | PLCbeta3 conf inactive
Cc1ccc(C)c(NC2=NS(=O)(=O)c3ccccc32)c1	PLCg1 inh 11 | PLCgamma1 ctr inactive | PLCbeta3 conf inactive
O=S(=O)(c1ccccc1)c1cnn(-c2ccccc2)c1-c1ccc(F)cc1	PLC-beta3 inh 15 | PLCgamma1 ctr inactive | PLCbeta3 conf 13
CC1CCCN(c2nc3c(c(=O)n(C)c(=O)n3C)n2CCSc2nc3ccccc3o2)C1 (centres undefined)	PLCg1 inh 10 | PLCgamma1 ctr inactive | PLCbeta3 conf inactive
COC(=O)N1CCCCC1c1cc(C(=O)NCc2ccccc2)no1 (centres undefined)	PLCg1 inh 10 | PLCgamma1 ctr inactive | PLCbeta3 conf inactive
COc1ccc(NC(=O)c2sc3cc(C(F)(F)F)cnc3c2-c2cccs2)cc1	PLCg1 inh 11 | PLCgamma1 ctr inactive | PLCbeta3 conf inactive
